Screening data as filed in PubChem BioAssay.
Insulin prom inh: inhibitors of insulin promoter-driven GFP, primary screen, imaging, TRM-6 cells (human fetal islet line), eGFP reporter, cell count; inhibition, % at 2 µM; 130,000 tested, 0.9% active; reporter expression induced with tamoxifen;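 active = inhibition above the mean plus 3 SD, with well images judged a real hit on visual review, cut at about 60% in these data, passing the limit was not always enough; inconclusive = inhibition over the cutoff but images rejected on review; inactive = inhibition not above the cutoff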
WT yeast gro inh: growth inhibition of WT strain, primary screen, mitochondrial fusion inhibitor project, WT and mutant strains, chemical genetic; mitochondrial fusion phenotypic screen; inhibition, % at 10 µM; 190,000 tested, 2.1% active; in the data active = inhibition above about 58%; tested in S. cerevisiae
Autophagy HCS: autophagy modulators in MEF cells, primary screen, imaging, high-content, MEF GFP-LC3; MEF GFP-LC3 puncta imaging; test concentration mostly 10 µM; calls only at 10 µM (by protocol); 190,000 tested, 0.98% active; AID 463193, 2010;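 active = percentage of spot-positive cells more than 3 SD above its plate mean, without a fluorescence outlier flag or 80% toxicity; inconclusive = no clear call, values can overlap the other calls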;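 also: spot-positive cell cutoff set from DMSO-treated cells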
Ins promoter up: insulin promoter activators in MIN6 cells, imaging, high-content screening, mouse beta cells; MIN6 insulin promoter-GFP reporter; stronger effect = higher value; z-score at 5 µM; 190,000 tested, 0.3% active; AID 1625, 2009;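 active = z-score above 3 at 5 µM with at least 500 cells counted in the well; inconclusive = wells under 500 cells, flagged as cytotoxic or low count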
L major viab: Leishmania major promastigote growth inhibition, primary screen; Leishmania major promastigotes, resazurin fluorescence viability; AID 1063, 2008; 200,000 tested, 9% active; inhibition, % at 10 µM; in the data active = inhibition above about 50%;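 also: promastigotes grown with compound for 44 hours at 28 °C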
Numbers without * were called inactive; i = inactive; u = inconclusive; x = no result shown; + = active, no number. This is a sample that favours compounds with a hit; in the whole collection about 11% have one here.

SMILES | Insulin prom inh | WT yeast gro inh | Autophagy HCS | Ins promoter up | L major viab
Cc1ccc2cc(CN(Cc3ccco3)S(=O)(=O)c3c(C)ccc4nsnc34)c(=O)[nH]c2c1 | -67 | 4 | i | 0.74 | 23
O=C(COc1ccccc1)NC1CCN(Cc2ccccc2)CC1 | 0 | -12 | i | -1 | 86*
O=C(COc1ccccc1[N+](=O)[O-])N1CCN(S(=O)(=O)c2ccccc2)CC1 | x | -7 | i | -0.01 | 1
Cc1ccc(NC(=O)c2cccc(S(=O)(=O)N(C)c3ccccc3)c2)cc1S(=O)(=O)N1CCOCC1 | -3 | -10 | i | x | 98*
CCO[C@@H]1OC(C(=O)O)=C[C@H](C2CC2)[C@H]1CCCO | x | 3 | i | 0.33 | 3
Cc1cccc(-n2c(SCC(=O)NCc3ccc4c(c3)OCO4)nc3ccccc3c2=O)c1 | -38 | -8 | i | -0.21 | 96*
Cc1cccc(CN2CCC(CNC(=O)CSc3cc(=O)n(C)c4cc(Cl)ccc34)CC2)c1 | x | x | x | -0.3 | x
N#CC1=C(SCC(=O)Nc2ccccc2)NC(=O)CC1c1ccco1 (configuration not stated) | 25 | -15 | + | x | -5
Cc1cc(CCCCCCCCc2cc(C)cc(=O)o2)oc(=O)c1 | x | 0 | i | x | -3
Cc1ccc(OCC(=O)Nc2ccc3c(c2)OC(F)(F)O3)c([N+](=O)[O-])n1 | -6 | 11 | i | -0.24 | 0
CN(CC(O)COc1ccc(OCC(O)CN(C)C2CCCCC2)cc1)C1CCCCC1 (configuration not stated) | -3 | 3 | + | 0.07 | 63*
CCCc1cc(C(=O)Nc2sc(C)c(CC)c2C#N)no1 | 70* | 17 | i | 1.2 | -10
COc1ccc(OCC(O)Cn2ccnc2C)cc1 (configuration not stated) | -8 | -15 | i | 0.16 | 67*
CC1CN(CC(O)COC(c2ccc(Cl)cc2)c2ccc(Cl)cc2)CC(C)O1 (configuration not stated) | x | 57 | i | -0.26 | 67*
COc1cccc(NC(=O)CSc2nc3c(c(-c4ccco4)c2C#N)CCCC3)c1 | 7 | 76* | i | 0.92 | -7
COc1ccc(/C(C)=N/NC(=O)CNC(=O)c2cccs2)cc1OC | 36 | -14 | i | -0.96 | 3
C/C(=C\C(=O)c1ccccc1)Nc1ccc2c(c1)OCO2 | x | -6 | i | -0.06 | -8
Cc1cc(-c2sccc2C)nc(-n2cccc2)n1 | 7 | 68* | i | -0.04 | -3
COCCNC(=O)C(=O)NCCN1CCNCC1 | x | 4 | i | 0.55 | -3
N#C/C(=C\c1ccncc1)c1nc2c(s1)CCCC2 | x | 8 | i | -0.48 | 58*
COc1cc2c(C#N)c(N3CCN(C)CC3)nc(N)c2c(N)n1 | -79 | 23 | i | -0.45 | 100*
CCOC(=O)N1CCN(C(=O)CSc2ccc(-c3ccncc3)nn2)CC1 | 75* | 1 | i | -1.1 | -3
COc1ccc(OC)c(-n2c(SCC(=O)Nc3cccc(S(N)(=O)=O)c3)nc3ccccc3c2=O)c1 | x | x | x | 0.02 | x
COc1ccc(-n2cnnc2SCC(=O)Nc2cc(S(=O)(=O)N3CCCCC3)ccc2C)cc1 | -33 | -13 | i | -0.14 | 67*
COc1ccc(COc2ccccc2C(=O)NCc2ccccc2)cc1F | -17 | 4 | i | 0.73 | 7
SMILES | Insulin prom inh | WT yeast gro inh | Autophagy HCS | Ins promoter up | L major viab
OCCN(Cc1ccccc1)CC(O)COc1ccc(-c2ccccc2)cc1 (configuration not stated) | 5 | 66* | i | -0.06 | 39
CCc1ccc(N(C(=O)CNC(=O)c2ccco2)C(C(=O)NCC2CCCO2)c2ccccc2)cc1 (configuration not stated) | x | -6 | i | -0.2 | -1
Cc1cc(C)nc(N/N=C/c2sccc2C)n1 | -5 | 17 | i | -2.9 | -3
CCc1ccccc1NC(=O)/C(C#N)=C/c1ccc(Sc2ccccc2)o1 | -15 | 37 | i | 0.17 | 93*
O=C(c1ccc(CN2CCOCC2)cc1)N1CCN(Cc2ccccc2)CC1 | x | 15 | i | -0.65 | 76*
O=C(Cn1[nH]c(=O)c2ccccc2c1=O)NNC(=O)c1ccccc1 | 15 | -20 | i | x | 0
O=C(COC(=O)c1ccc(-c2ccc([N+](=O)[O-])cc2)o1)NC(=O)NC12CC3CC(CC(C3)C1)C2 | 26 | 38 | i | 0.93 | 98*
COc1ccc(N(CC(=O)Nc2nccs2)S(=O)(=O)c2c(C)[nH]c(=O)[nH]c2=O)cc1 | 79* | -9 | i | 0.62 | -4
CC(=O)Nc1ccccc1-c1nc2ccc(C(=O)N3CCN(c4cc(C)ccc4C)CC3)cc2[nH]c1=O | x | -9 | i | 0.46 | 56*
CNc1c([N+](=O)[O-])cnn1-c1ccc(Cl)cc1Cl | x | 9 | i | 1.8 | 1
COc1ccc2[nH]c(=O)c(CN(CC3CCCO3)C(=S)Nc3ccccc3)cc2c1 (configuration not stated) | x | 0 | i | 0.13 | 40
COc1cc(/C=C2\COC/C(=C\c3cc(OC)c(OC)c(OC)c3)C2=O)cc(OC)c1OC | x | x | x | -2.3 | x
CC1CCN(CCOc2cc(Cl)ccc2Cl)CC1 | 31 | 18 | i | x | 85*
COc1ccc(C(=O)CSC2=C(C#N)C3(CCCCC3)C(C#N)=C(N)N2)cc1 | x | 11 | i | -3.2 | 58*
O=C(Cc1ccc([N+](=O)[O-])cc1)N1N=C(C2CC2)CC1(O)C(F)(F)F (configuration not stated) | x | 13 | i | x | -2
COc1ccccc1C(=O)Nc1nnc(-c2ccc(F)cc2)o1 | x | 9 | i | 0.5 | 15
CCCCn1nc2cc(C(=O)NCC3CC3)ccc2c1OCC | x | -9 | i | -0.31 | -5
Cc1cc(N2C(=O)c3ccccc3C2=O)n(C)n1 | x | x | x | 3.8* | x
CCOc1ccc(C(=O)OCCN(CC)CC)cc1 | 80* | -1 | i | x | 8
CCn1ncc(CNC(=O)C2(C)CC2(Cl)Cl)c1C (configuration not stated) | -21 | -7 | i | -0.08 | 10
O=C(Cc1ccc(Cl)cc1)N/N=C/c1c(Cl)cccc1Cl | 0 | 20 | i | -0.44 | 72*
COc1cccc(NC(=O)N2CCN(c3nnnn3-c3ccccc3)CC2)c1 | x | 1 | i | 3.1* | 17
COc1ccc(/C=C/C(=O)OCC(=O)Nc2ccc(C)cc2)cc1S(=O)(=O)N1CCOCC1 | -10 | -7 | i | 0.01 | 44
COc1ccc(C(=O)Nc2oc(-c3ccccc3)c(-c3ccccc3)c2C#N)cc1 | -50 | 13 | i | -0.67 | 86*
CCn1nc2cc(C(=O)NCC34CC5CC(CC(C5)C3)C4)ccc2c1OC | x | -24 | i | 1.8 | 51*
COc1ccc(/C=N/Nc2cc(N3CCCC3)nc(N3CCCC3)n2)cc1 | -17 | 75* | + | -0.9 | 95*
Brc1ccc(Oc2ncc(CN3CCOCC3)s2)cc1 | -28 | 12 | i | x | 90*
CCN(Cc1ccccc1)C(=O)CCc1nc(-c2ccc(C)cc2)no1 | -29 | 22 | i | -0.79 | -1
COc1ccccc1NC(=O)CC1S/C(=N/N=C2\CCCc3ccccc32)NC1=O (configuration not stated) | x | 63* | i | 0.03 | 4
